From PubChem BioAssay (NCI)
This is part of a sample that, as a whole, favours compounds with a hit. Of some 79,000 tested, about 15% had one in any assay. Unmarked numbers belong to inactive results. Active and inactive are the calls of the source. Cut-off read from the data, not from the text of the source: active = growth inhibition above about 70%; inactive = the rest.

Key:
[1] = NCI Yeast Anticancer Drug Screen. Data for the rad50 strain (AID 155);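 note: 0% = growth of vehicle-only cultures of the same strain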; conditions: S. cerevisiae rad50 strain growth inhibition; at 50.0 µM; hits give high values
Summary of the method: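 Genetically altered yeast (DNA repair pathway); compound treatment; growth inhibition vs vehicle ctrl.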

[2] = NCI Yeast Anticancer Drug Screen. Data for the mec2-1 strain (AID 157); conditions: S. cerevisiae mec2-1 strain, at 50.0 µM, hits give high values
Summary of the method: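 Yeast mec2-1 mutant treated with compound. Readout: growth inhibition vs vehicle controls.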

[3] = NCI Yeast Anticancer Drug Screen. Data for the sgs1 mgt1 strain (AID 161);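 note: 0% = growth of cultures given vehicle only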; conditions: S. cerevisiae sgs1 mgt1 strain, at 50.0 µM, hits give high values
Summary of the method: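 Test agents were incubated with a DNA-repair-mutant yeast strain. Growth was then read and compared against vehicle-treated controls.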

[4] = NCI Yeast Anticancer Drug Screen. Data for the cln2 rad14 strain (AID 165);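 note: 0% = growth equal to vehicle treated cultures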; conditions: S. cerevisiae cln2 rad14 strain, at 50.0 µM, hits give high values
Summary of the method: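 cln2 rad14 yeast strain; compound exposure; growth inhibition read vs vehicle controls.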

[5] = NCI Yeast Anticancer Drug Screen. Data for the bub3 strain (AID 167); conditions: S. cerevisiae bub3 mutant strain, at 50.0 µM, hits give high values
Summary of the method: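 Yeast carrying a defined mutation is treated with each compound, and growth is compared with that of vehicle-exposed cells to give inhibition.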

[6] = NCI Yeast Anticancer Drug Screen. Data for the mlh1 rad18 strain (AID 175); conditions: S. cerevisiae mlh1 rad18 strain growth inhibition; at 50.0 µM; hits give high values
Summary of the method: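 Yeast w/ defined DNA-repair lesions; compound exposure; growth vs vehicle controls → % inhibition.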

| Compound | growth inhibition [1] | growth inhibition [2] | growth inhibition [3] | growth inhibition [4] | growth inhibition [5] | growth inhibition [6] |
| --- | --- | --- | --- | --- | --- | --- |
| O=CC1CCCO1 (stereo not given) | 21.2% | -22.2% | 15.2% | 6.9% | 6.45% | 22% |
| O=C(O)COc1cc(-c2ccccc2)nc2ccc(F)cc12 | -3% | 16.6% | 31.5% | 7.25% | 3.1% | 10.2% |
| N#CC1(c2nc3ccccc3o2)C(=O)C(=O)N(C2C3CC4CC(C3)CC2C4)C(=O)C1=O (stereo not given) | -8.65% | 6.05% | -39.1% | 16.2% | -5.75% | -9.35% |
| NC(N)=NC(CC(=O)O)c1ccccc1 (stereo not given) | -1.15% | -20% | -26.4% | -26.2% | -46.4% | 10.2% |
| O=C(CN1CCN(c2cccc(Cl)c2)CC1)N1CCc2c([nH]c3ccccc23)C1c1cccnc1 (stereo not given) | -15.3% | -30.8% | 1.6% | 6% | -2.25% | -16.9% |
| CC(=O)Nc1cc(NC(C)=O)c(N=O)c(NC(C)=O)n1 | -19.5% | -13.2% | -0.7% | -3.45% | -15.8% | 7.35% |
| N#CCCCCBr | 12.4% | 6.95% | -4.2% | -50.7% | 15.6% | 7.5% |
| Cc1ccc(-c2cs/c(=N\N=C3/CSC(=O)N3Cc3ccccc3)n2-c2ccccc2)cc1 | 41.1% | 22.8% | 12.1% | 0.35% | -2.55% | 40.4% |
| CCCCC(O)CNc1ccccc1 (stereo not given) | -7.4% | 14.7% | 5.7% | -5.75% | 9.65% | 3.75% |
| Nc1ncnc2c1ncn2CCCCCO | 5.15% | 49.7% | 13.7% | 7.35% | 3.45% | 13.3% |
| Cc1cccc(CC(CC(=O)O)C(=O)O)c1 (stereo not given) | 4.85% | 9.45% | -1.85% | 11.6% | -2.45% | 1.4% |
| COc1ccc(-c2cc(=O)c3ccc(O)cc3o2)c(OC)c1OC | -4.7% | -10.4% | -8.35% | 6.65% | -2.65% | -1.75% |
| NCCCCN(CCCN)C(=O)c1ccccc1 | 5.5% | -2.2% | -17.8% | 1.8% | -14.3% | -68.9% |
| Cc1cc(C)c(NC(=O)c2c(Cl)c(Cl)c(Cl)c(Cl)c2C(=O)O)c(C)c1 | -4.9% | -4.45% | 0.05% | -51.3% | 5.5% | 0.3% |
| CCCCCCCNc1ccc(C(=O)OCC)cc1 | -1.5% | 5.35% | -1.95% | 8.15% | 7.3% | -7.55% |
| CCOC(=O)C(NC(=O)Cc1ccccc1)C(=O)OCC | 10.8% | 10.3% | -0.75% | 10.8% | 14.9% | -17.9% |
| OCCCCCCCCCCCO | 16.9% | 2.3% | 4.35% | -15.5% | 12.6% | -19.9% |
| CCCCCC(=O)OC(C)COc1ccccc1 (stereo not given) | 20.6% | 22.7% | 20.8% | -10.8% | 30.9% | 28.6% |
| COc1ccc(/C(C)=N/NC(=O)CC(=O)N(C(=O)c2ccccc2)c2ccc(C)cc2)cc1 | -8.45% | -36% | -6.5% | 8.15% | -27.2% | -17.9% |
| CC(=O)C(N)=NCc1ccccc1 | 10.2% | 2.7% | -10.7% | 4.6% | 25.8% | 10.8% |

| Compound | growth inhibition [1] | growth inhibition [2] | growth inhibition [3] | growth inhibition [4] | growth inhibition [5] | growth inhibition [6] |
| --- | --- | --- | --- | --- | --- | --- |
| Cc1ccc(S(=O)(=O)NN=C2C(C)(C)C(=O)C2(C)C)cc1 | -1.5% | -1.1% | -32.9% | 32.1% | -2.25% | -6.45% |
| O=C(CNC(=O)C(CO)NC(=O)OCc1ccccc1)OCc1ccccc1 (stereo not given) | 12.4% | 3% | 9.35% | 4.1% | -0.1% | 4.35% |
| Nc1nc(N)c2nc(-c3ccc([N+](=O)[O-])cc3)c(Cl)nc2n1 | -8.2% | -16.3% | -11.9% | -44.9% | -27% | -28.7% |
| Cc1ccc(COC(=O)Nc2ccc(C)c(NC(=O)OCc3ccc(C)cc3)c2)cc1 | 14.4% | -1.15% | 11.7% | -2.9% | -3.8% | 30.1% |
| CCC(C)NC(=O)C1C2CCC(C2)C1C(=O)NC(C)CC (stereo not given) | 10.7% | -2.9% | -10.2% | -18.9% | -7.5% | 7% |
| Nc1ccc(Nc2c3ccccc3nc3ccccc23)cc1 | 96% (active) | 33% | 23.4% | 10.3% | 23.4% | 69.3% |
| CC(=O)c1cnn(C(N)=O)c1C | -42.6% | -18.5% | -23.7% | -46.5% | 13.5% | -5.75% |
| COC(=O)c1cc(-c2ccccc2)nc2c(Cl)cc(Cl)cc12 | -4.4% | -12.1% | -5.55% | -28.6% | 11.7% | -14.4% |
| COC1/C=C/OC2(C)Oc3c(C)c(O)c4c(c3C2=O)C(N)=C(Nc2ccccc2)C(=NC(=O)C(C)=CC=CC(C)C(O)C(C)C(O)C(C)C(OC(C)=O)C1C)C4=O (stereo not given) | 15.5% | 45.5% | 41.9% | 46.5% | 16.9% | 39.9% |
| OC1CC2CCCCC2CC1C1CCCCC1 (stereo not given) | 4.15% | -11.2% | -7.25% | -25.6% | -23.7% | 0.85% |
| O=c1[nH]cnc2c1sc(=S)n2-c1ccccc1 | 7.15% | -10.5% | 10.2% | 6.7% | -12.3% | -2.4% |
| O=C(O)C1CC=CCC1C(=O)Nc1cccc(O)c1 (stereo not given) | -16.9% | -30.8% | -51.7% | 38.5% | -40% | 6.25% |
| COc1ccc2[nH]cc(CC(NC(C)=O)C(=O)O)c2c1 (stereo not given) | 1.75% | -0.9% | 1.55% | -0.5% | 3.85% | -1.25% |
| CCOC(=O)C(C(=O)CC(C)C)C(C)C (stereo not given) | -15.9% | -25.2% | 1.1% | -30.4% | 2.95% | -5.7% |
| O=C1N[C@H](Cc2cnc[nH]2)C(=O)N2CCC[C@@H]12 | 15.2% | -3.55% | 8.75% | 16.1% | 9.75% | 23.7% |
| C=CCn1c(=O)cc[nH]c1=S | -11.6% | -13.2% | -24.7% | 3.4% | -1.05% | -21.2% |
| CC(C)c1cccc2ccccc12 | 2.85% | 0.2% | -2.9% | -13.8% | -4.7% | 13.4% |
| CN(CC(C)(C)C=O)C(=O)c1ccccc1 | 8.05% | -5.45% | -10% | -8.3% | -19.1% | -1% |
| Cc1ccc(-n2cc(-c3ccc(Cl)cc3)c3c(NNC(=S)NCc4ccccc4)ncnc32)cc1 | 30.9% | 35% | 52.5% | 32.4% | 40.7% | 11.1% |
| O=C1c2ccccc2C(=O)N1Cc1ccc(CN2C(=O)c3ccccc3C2=O)cc1 | -9% | -3.75% | -16% | -12.2% | -1.55% | -11.1% |
